# ANO1 block – TMEM16A chloride channel inhibitors, primary screen, cell-based, HTS; HEK293 TMEM16A/YFP iodide influx fluorescence, ionomycin; 310,000 tested, 1.2% active; Anoctamin-1 (Mus musculus), Q8BHY3; normalized B-score (activity score, 25-100; higher = stronger inhibition) at 10 µM;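 active = ratio plate-corrected score three or more library SD toward inhibition, starting fluorescence score within five deviations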;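 note: score derived from kinetic fluorescence span divided by baseline fluorescence per well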
# TMEM16A act – TMEM16A chloride channel activators or potentiators, primary screen, cell-based, HTS; AID 623877, 2012; HEK293 TMEM16A/YFP-H148Q/I152L, iodide quench fluorescence; active compounds read low; B-score at 10 µM; 340,000 tested, 0.3% active;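 active = fluorescence-ratio B-score plate-corrected deviation score at least 3 library SD below zero, with starting fluorescence score within 5 deviations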;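 note: channel opened by trigger with iodide after compound preincubation; score built on the fluorescence ratio of max minus min over baseline; more negative score means more quench and so TMEM16A activation or potentiation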
# CHT block – inhibitors of human choline transporter CHT; CHT-expressing cells, membrane potential dye, choline response; active compounds read low; AID 488975, 2010; 310,000 tested, 0.86% active; B-score at 10 µM;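 active = B-score over 3 SD under the library average, and starting fluorescence ratio not unusually high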;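 note: choline stimulus applied at its EC90 after an EC20 pre-addition; B-score computed on integrated fluorescence ratio after choline addition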
# CHT PAM – CHT positive allosteric modulators, primary screen, cell-based, membrane potential dye, choline EC20. 310,000 tested, 0.49% active. High affinity choline transporter 1 (Homo sapiens), Q9GZV3. AID 488977, 2010. B-score at 10 µM. CHT-expressing cells; active compounds read high; LV-AA mutant CHT in HEK293 cells;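 active = initial fluorescence not abnormally high and integrated response B-score, plate-corrected, over 3 SD above library mean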
# TMEM16A reconf – TMEM16A chloride channel inhibitors, confirmation, cell-based, re-confirmation; shares compounds with ANO1 block; HEK293 TMEM16A/YFP-H148Q, iodide quench fluorescence; ionomycin added to raise cell calcium; inhibition, % at 10 µM; 2,300 tested, 39% active; AID 652189, 2013;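 active = mean duplicate percent inhibition, scaled so buffer wells are 0 and the reference blocker 100, over three buffer SD above buffer mean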
# HEK293 Ca mobil – calcium mobilization in TMEM16A/YFP HEK293 cells, confirmation, counter-screen for TMEM16A inhibitor project; Fluo4 calcium mobilization; calcium response (% of ionomycin), % at 10 µM; 2,300 tested, 2% active; shares compounds with ANO1 block;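 active = duplicate-averaged calcium signal over 20% of the ionomycin maximum, relative to buffer baseline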;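 note: each well's signal is peak minus trough fluorescence divided by its pre-addition baseline; 0% = buffer wells and 100% = ionomycin wells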
# YFP-HEK293 quench – iodide YFP quench changes in parental YFP-HEK293, counter-screen for TMEM16A inhibitor project, cell-based. shares compounds with ANO1 block. ionomycin. YFP ratio F(max-min)/F0 at 10 µM. 2,300 tested, under 10 active;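 active = yellow fluorescent protein signal ratio exceeding the buffer control mean by over 5 SD of those controls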;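 note: ratio is mean of duplicate wells from kinetic YFP trace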
# ClC-1 rat inh – ClC-1 chloride channel inhibition, selectivity assay for TMEM16A inhibitor project, cell-based, voltage-dependent ClC-1. shares compounds with ANO1 block. ratio percent, % at 10 µM. CHO ClC-1-YFP, iodide influx fluorescence quench; iodide control reads 0, buffer control 100. AID 652236, 2013. 2,300 tested, under 10 active;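 active = duplicate-mean ratio percent above the mean of iodide-only control wells, which defines zero, plus 5 of their SD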;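 note: higher percent means stronger block of ClC-1 iodide influx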
# An asterisk follows results filed as active; i = inactive; . = no result given. Compounds with a hit are over-represented: about 2.4% of the library has one in this group of screens.
SMILES,ANO1 block,TMEM16A act,CHT block,CHT PAM,TMEM16A reconf,HEK293 Ca mobil,YFP-HEK293 quench,ClC-1 rat inh
COc1cccc(/C=C2/CN(C)CC3=C2OC(N)=C(C#N)C3c2cccc(OC)c2)c1 (configuration not stated),i,i,i,i,i,i,-1.2,-10
COC(=O)c1c(NC(=O)CN(C)CC(=O)Nc2ccc(C)cc2)sc2c1CCC(C)C2 (configuration not stated),.,i,.,.,.,.,.,.
Cc1nn(Cc2ccc(C(=O)Nc3nc4c(C)cccc4s3)o2)c(C)c1Br,100*,i,i,i,i,i,-1.2,6
CCCC(=O)N1CCN(c2ccc(NC(=O)c3cccs3)cc2Cl)CC1,i,i,i,i,.,.,.,.
COc1ccc(CCCc2nnc(SCC(=O)Nc3cc(C)c(C)cc3Br)o2)cc1,i,i,i,i,.,.,.,.
CCN(CC)c1ccc(-c2nn3c(-c4ccccc4OC)nnc3s2)cc1,100*,i,i,i,i,i,-1.1,-2
CCc1ccc(S(=O)(=O)/N=C2\C=C(Nc3ccc(C(=O)O)cc3)C(=O)c3ccccc32)cc1,100*,i,-7.2*,i,23%*,i,-0.77,-8
COc1cc(C(=O)Nc2nc(-c3cccs3)cs2)cc(OC)c1OC,i,i,i,i,.,.,.,.
O=[n+]1c2c(n([O-])c3c1CCCC3)CCCC2,i,i,i,i,.,.,.,.
Cc1ccc(Cl)cc1NC(=O)CC(O)(C(F)(F)F)C(F)(F)F,100*,i,i,i,42%*,i,-0.95,-18
O=C(O)CCn1c(SCc2ccccc2)nc2ccccc21,i,i,i,i,.,.,.,.
COC(=O)CCCCCN1C(=O)NC(c2ccccc2)C(C(=O)OCc2ccccc2)=C1C (configuration not stated),25*,i,i,i,16%*,i,-1.1,-14
OC(COc1ccc2cc(Br)ccc2c1)Cn1ccnc1 (configuration not stated),i,i,i,i,.,.,.,.
Cc1cc(C)c(S(=O)(=O)c2ccccc2C)c(SCC(C)C)n1,100*,i,i,i,i,i,-1.3,-6
CCc1ccc(NC(=O)c2cnc(N3CCN(c4ccccn4)CC3)c3ccccc23)cc1,i,i,i,i,i,i,-1.2,0
CC1C(=O)Nc2ccccc2N1C(=O)C1CC1 (configuration not stated),25*,i,i,i,i,i,-0.91,-14
CCOc1ccc(-c2[nH]ncc2Oc2cccc(OC)c2)c(O)c1,100*,i,i,i,i,i,-1,-10
O=C(NCCOc1ccc(Cl)cc1)c1ccc2ccccc2n1,i,i,i,i,.,.,.,.
Cc1cc(C)c2cc3c(N)c(C(=O)Nc4c(C)[nH]c(=O)[nH]c4=O)sc3nc2c1,i,i,i,i,i,28%*,-1.1,10
CNC(=O)c1sc(N2N=C3/C(=C/c4ccccc4)CCCC3C2c2ccccc2)nc1C (configuration not stated),100*,i,i,i,46%*,58%*,-0.92,-6
CCC(C)Sc1ccc(-c2nc3ccccn3c2NCc2ccccc2)cc1OC (configuration not stated),.,i,.,.,.,.,.,.
CN(C)c1ccccc1C(=O)N1CCCC(C(=O)c2ccc3ccccc3c2)C1 (configuration not stated),100*,i,i,i,i,i,-1.2,-8
CCOc1cccc(C2C(C(=O)c3ccco3)=C(O)C(=O)N2c2nnc(C)s2)c1 (configuration not stated),.,i,.,.,.,.,.,.
O=C(CCCOc1ccc(Cl)cc1)N1CCOCC1,i,i,i,i,.,.,.,.
CCCCCCn1c(CN2CCC(C)CC2)nc2c1c(=O)n(C)c(=O)n2C,i,i,i,i,.,.,.,.
SMILES,ANO1 block,TMEM16A act,CHT block,CHT PAM,TMEM16A reconf,HEK293 Ca mobil,YFP-HEK293 quench,ClC-1 rat inh
CC1=C(C(=O)OCc2ccccc2)C(c2ccc(Br)cc2)NC(=O)N1CCCCCC(=O)O (configuration not stated),i,i,i,i,.,.,.,.
Cc1ccc(C(=O)NCCN2CCOCC2)cc1S(=O)(=O)N1CCCCC1,i,i,i,i,.,.,.,.
O=Cc1c(N2CCN(CCO)CC2)nc2ccccn2c1=O,i,i,i,i,.,.,.,.
Cc1ccc(Cl)cc1N1CCN(C(=O)c2cc3c(=O)n(C)c4ccccc4c3n2C)CC1,100*,i,i,i,29%*,i,-1.1,-36
CC(C)c1ccc(S(=O)(=O)N2CCN(CCC(=O)Nc3ccc(N(C)C)cc3)CC2)cc1,.,i,.,.,.,.,.,.
Cn1ncc2c(NCc3cccc(C(F)(F)F)c3)c(C(=O)O)cnc21,i,.,i,i,.,.,.,.
Clc1ccc(OCCN2CCN(c3ncnc4sccc34)CC2)cc1,100*,i,i,i,16%*,i,-1.2,-32
COC(=O)c1sc(NC(=O)c2cc(-c3ccccc3)nc3ccccc23)c(C#N)c1C,100*,i,i,i,42%*,i,-1,-22
Cc1cc(C)nc(-n2nc(C)cc2NC(=O)c2cc3ccccc3oc2=O)n1,i,i,i,i,.,.,.,.
CCOC(=O)c1cc(NC(=O)Nc2ccc(OC)c(OC)c2)c(C)nc1C,100*,i,i,i,i,i,-1.2,-12
CCc1ccc(S(=O)(=O)NCCc2csc(-c3ccccc3)n2)s1,100*,i,i,i,i,i,-1.1,-26
Cc1ccc(C(=O)CSc2nc3ccccc3c(=O)[nH]2)cc1C,i,i,i,i,.,.,.,.
COc1ccc(-c2nc3cnccn3c2NCc2ccccc2)cc1SC1CCCCC1,25*,i,i,i,i,i,-1.3,-4
Cc1nn(S(=O)(=O)c2cccs2)c(C)c1Sc1ccc([N+](=O)[O-])cc1,100*,i,i,i,44%*,i,-0.99,-20
O=C(NNS(=O)(=O)c1ccc(F)cc1)c1cc2ccccc2cc1O,100*,i,i,i,24%*,i,-0.74,-12

# Screens: PubChem, Johns Hopkins Ion Channel Center
